In PubChem BioAssay (NCATS):
Records with an inconclusive call do not appear. Calls of active or inactive are those of the source. Calls follow the shape of the dose curve; as a rule, active = well fitted curve in the direction sought with a large enough effect; inconclusive = small, poorly fitted or top-dose-only effect, or another doubt; inactive = no such curve, though single readings can be large; an effect the other way counts as inactive or inconclusive.

Legend:
KB-3-1 = assay: Cytotoxic Profiling of Annotated Libraries Using Quantitative High-Throughput Screening (AID 1296008); conditions: Five cell lines viability, CellTiter-Glo ATP luminescence, 48-72 h; max response: hits give low values; also: nearly all actives have a fitted effect of over 60% in size; as to max response: % is scaled to controls: 0 for no effect and ±100 for the full control effect
Summary of the method: (§1)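 Compounds were pin-transferred onto cells and incubated 48 or 72 hr at 37 degree Celsius, 95% humidity. CellTiter-Glo was added, plates sat 10 min at room temperature, then ATP-coupled luminescence was imaged as the viability read-out.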

NIH3T3 = assay: as above; conditions: Five cell lines viability, CellTiter-Glo ATP luminescence, 48-72 h; max response: hits give low values
Summary of the method: as §1

HACAT = assay: qHTS assay to identify novel small-molecules to repurpose for Merkel cell carcinoma treatment (AID 1296009); conditions: MCC and control cell lines, CellTiter-Glo viability, 72 h; at 44.8 µM (top of the series) unless noted; also: nearly all actives have a fitted effect of over 60% in size
Summary of the method: (§2)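 qHTS format: cells treated with library compounds in DMSO across 8 (NPC) or 11 (MIPE) concentrations. Readout after 72 hr at 37 degree celsius was CellTiter-Glo luminescence.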

HEK293T [1] = assay: as above; conditions: MCC and control cell lines, CellTiter-Glo viability, 72 h; series mostly up to 44.8 µM
Summary of the method: as §2

C33A = assay: Primary qHTS to identify gynecologic anti-cancer compounds using libraries of approved drugs and bioactive compounds (AID 1345084); conditions: Gynecologic cancer cell panel viability, ATPlite luminescence, 48 h; series mostly up to 57.5 µM; also: % is scaled to controls: 0 for no effect and ±100 for the full control effect; nearly all actives have a fitted effect of over 55% in size
Summary of the method: (§3)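 Cells, 1,000 per well, plated 16 h, then exposed 48 h at 37 C to compounds. Viability by ATPlite luminescence after 15 min at room temperature.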

CAOV3 = assay: as above; conditions: Gynecologic cancer cell panel viability, ATPlite luminescence, 48 h; series mostly up to 57.5 µM
Summary of the method: as §3

CASKI = assay: as above; conditions: Gynecologic cancer cell panel viability, ATPlite luminescence, 48 h; series mostly up to 57.5 µM
Summary of the method: as §3

Es-2 = assay: as above; conditions: Gynecologic cancer cell panel viability, ATPlite luminescence, 48 h; series mostly up to 57.5 µM
Summary of the method: as §3

HeLa = assay: as above; conditions: Gynecologic cancer cell panel viability, ATPlite luminescence, 48 h; series mostly up to 57.5 µM
Summary of the method: as §3

Hek293T [2] = assay: as above; conditions: Gynecologic cancer cell panel viability, ATPlite luminescence, 48 h, control line for the selectivity index; series mostly up to 57.5 µM
Summary of the method: as §3

JEG-3 = assay: as above; conditions: Gynecologic cancer cell panel viability, ATPlite luminescence, 48 h; series mostly up to 57.5 µM
Summary of the method: as §3

OV90 = assay: as above; conditions: Gynecologic cancer cell panel viability, ATPlite luminescence, 48 h; series mostly up to 57.5 µM
Summary of the method: as §3

PA-1 = assay: as above; conditions: Gynecologic cancer cell panel viability, ATPlite luminescence, 48 h; series mostly up to 57.5 µM
Summary of the method: as §3

COCCCNCC1COc2ccccc2O1 (centres undefined)
inactive: max response (KB-3-1) 6.68% | max response (NIH3T3) 4.14% | outcome (HACAT) | Potency (HEK293T [1]) | Potency (C33A) | Potency (CAOV3) | Potency (CASKI) | Potency (Es-2) | Potency (HeLa) | Potency (Hek293T [2]) | Potency (JEG-3) | Potency (OV90) | Potency (PA-1)

C=C1CCC2C(C)(C)C(O)CCC2(C)C1CCC(C)CCOC(=O)CCC(=O)O (centres undefined)
inactive: max response (KB-3-1) 1.36% | max response (NIH3T3) -1.95% | outcome (HACAT) inactive [at 17.4 µM] | Potency (HEK293T [1]) | Potency (C33A) | Potency (CAOV3) | Potency (CASKI) | Potency (Es-2) | Potency (HeLa) | Potency (Hek293T [2]) | Potency (JEG-3) | Potency (OV90) | Potency (PA-1)

C[C@@H]1C(=O)O[C@H]2CC34[C@H]5C[C@@H](C(C)(C)C)C36[C@@H](OC(=O)[C@@H]6O)OC4(C(=O)O5)[C@]21O (some centres undefined)
inactive: max response (KB-3-1) 9.69% | max response (NIH3T3) 4.14% | outcome (HACAT) | Potency (HEK293T [1]) | Potency (C33A) | Potency (CAOV3) | Potency (CASKI) | Potency (Es-2) | Potency (HeLa) | Potency (Hek293T [2]) | Potency (JEG-3) | Potency (OV90) | Potency (PA-1)

COc1cc(/C=C/C(=O)OC2[C@H](O)CC(O)(C(=O)O)C[C@H]2O)ccc1O (some centres undefined)
inactive: max response (KB-3-1) 0.663% | max response (NIH3T3) -0.19% | outcome (HACAT) | Potency (HEK293T [1]) | Potency (C33A) | Potency (CAOV3) | Potency (CASKI) | Potency (Es-2) | Potency (HeLa) | Potency (Hek293T [2]) | Potency (JEG-3) | Potency (OV90) | Potency (PA-1)

COC(=O)C1=CO[C@@H](O[C@@H]2O[C@H](CO)[C@@H](O)[C@H](O)[C@H]2O)[C@@H]2[C@@H](C(=O)OC)[C@@H](O)C(O)[C@H]12 (some centres undefined)
inactive: max response (KB-3-1) 0.336% | max response (NIH3T3) 1.13% | outcome (HACAT) inactive [at 17.4 µM] | Potency (HEK293T [1]) | Potency (C33A) | Potency (CAOV3) | Potency (CASKI) | Potency (Es-2) | Potency (HeLa) | Potency (Hek293T [2]) | Potency (JEG-3) | Potency (OV90) | Potency (PA-1)

CC1=C2[C@@H]([C@H](C)CC[C@H]2/C=C(\C)C(=O)O)[C@H](O)C1
inactive: max response (KB-3-1) 3.15% | max response (NIH3T3) 3.16% | outcome (HACAT) | Potency (HEK293T [1]) | Potency (C33A) | Potency (CAOV3) | Potency (CASKI) | Potency (Es-2) | Potency (HeLa) | Potency (Hek293T [2]) | Potency (JEG-3) | Potency (OV90) | Potency (PA-1)

CCC(C)/C=C(C)/C=C/C1=CC2=C(Cl)C(=O)C(C)(OC(C)=O)C(=O)C2=CN1C1CCCCN(C(CCC(N)=O)C(=O)O)C1=O (centres undefined)
inactive: outcome (KB-3-1) | max response (NIH3T3) -1.04% | outcome (HACAT) inactive [at 17.4 µM] | Potency (HEK293T [1]) | Potency (C33A) | Potency (CAOV3) | Potency (CASKI) | Potency (Es-2) | Potency (HeLa) | Potency (Hek293T [2]) | Potency (JEG-3) | Potency (OV90) | Potency (PA-1)

C/C=C/C=C/C=C/C(=O)O[C@@H]1C=C(CO)C(O)(C(=O)O)[C@@]2(C)CCCC(C)(C)[C@H]12 (some centres undefined)
inactive: max response (KB-3-1) 0.213% | max response (NIH3T3) -2.73% | outcome (HACAT) inactive [at 17.4 µM] | Potency (HEK293T [1]) | Potency (C33A) | Potency (CAOV3) | Potency (CASKI) | Potency (Es-2) | Potency (HeLa) | Potency (Hek293T [2]) | Potency (JEG-3) | Potency (OV90) | Potency (PA-1)

CC1CCC2(C(=O)OC3OC(CO)C(O)C(O)C3O)CCC3(C(=O)O)C(=CCC4C5(C)CCC(OC6OC(C)C(O)C(O)C6O)C(C)(C)C5CCC43C)C2C1C (centres undefined)
inactive: outcome (KB-3-1) | max response (NIH3T3) 4.68% | outcome (HACAT) inactive [at 17.4 µM] | Potency (HEK293T [1]) | Potency (C33A) | Potency (CAOV3) | Potency (CASKI) | Potency (Es-2) | Potency (HeLa) | Potency (Hek293T [2]) | Potency (JEG-3) | Potency (OV90) | Potency (PA-1)

C/C=C/C=C/C=C/C(=O)O[C@@H]1[C@@H](OC)C2=C(C(=O)N(C(C)C(=O)O)C2)[C@@]2(C)CCCC(C)(C)[C@H]12 (some centres undefined)
inactive: max response (KB-3-1) 5.59% | max response (NIH3T3) 0.76% | outcome (HACAT) inactive [at 17.4 µM] | Potency (HEK293T [1]) | Potency (C33A) | Potency (CAOV3) | Potency (CASKI) | Potency (Es-2) | Potency (HeLa) | Potency (Hek293T [2]) | Potency (JEG-3) | Potency (OV90) | Potency (PA-1)

CC(=O)OC[C@@]12[C@H](O)C[C@]3(C)C(=CCC4[C@@]5(C)CC[C@H](O[C@@H]6O[C@H](C(=O)O)[C@@H](O[C@@H]7O[C@H](CO)[C@@H](O)[C@H](O)[C@H]7O)[C@H](O)[C@H]6O[C@@H]6O[C@H](CO)[C@@H](O)[C@H](O)[C@H]6O)[C@](C)(CO)C5CC[C@]43C)[C@@H]1CC(C)(C)[C@@H](OC(C)=O)[C@@H]2O (some centres undefined)
inactive: max response (KB-3-1) 6.14% | max response (NIH3T3) 0.485% | outcome (HACAT) inactive [at 9.27 µM] | outcome (HEK293T [1]) inactive [at 9.27 µM] | activity change, negative = cytotoxicity (C33A) -7.61% [at 11.6 µM] | activity change, negative = cytotoxicity (CAOV3) 8.05% [at 11.6 µM] | activity change, negative = cytotoxicity (CASKI) 5.42% [at 11.6 µM] | activity change, negative = cytotoxicity (Es-2) 3.37% [at 11.6 µM] | activity change, negative = cytotoxicity (HeLa) 2.68% [at 11.6 µM] | activity change, negative = cytotoxicity (Hek293T [2]) 0.0542% [at 11.6 µM] | activity change, negative = cytotoxicity (JEG-3) -2.75% [at 11.6 µM] | activity change, negative = cytotoxicity (OV90) -1.56% [at 11.6 µM] | activity change, negative = cytotoxicity (PA-1) 0.948% [at 11.6 µM]

CC1(C)C(O)CCC2(C)C1C(O)C=C1COC(=O)C12O (centres undefined)
inactive: max response (KB-3-1) 5.78% | max response (NIH3T3) 0.735% | outcome (HACAT) | Potency (HEK293T [1]) | Potency (C33A) | Potency (CAOV3) | Potency (CASKI) | Potency (Es-2) | Potency (HeLa) | Potency (Hek293T [2]) | Potency (JEG-3) | Potency (OV90) | Potency (PA-1)

CC(C)CC(=O)O[C@@H]1OC=C(CO[C@@H]2O[C@H](CO[C@@H]3O[C@H](CO)[C@@H](O)[C@H](O)[C@H]3O)[C@@H](O)[C@H](O)[C@H]2O)[C@H]2C[C@H](O)[C@@H](CO)[C@@H]12
inactive: outcome (KB-3-1) | max response (NIH3T3) 0.598% | outcome (HACAT) inactive [at 17.4 µM] | Potency (HEK293T [1]) | Potency (C33A) | Potency (CAOV3) | Potency (CASKI) | Potency (Es-2) | Potency (HeLa) | Potency (Hek293T [2]) | Potency (JEG-3) | Potency (OV90) | Potency (PA-1)
